High-throughput results as filed in PubChem BioAssay.
The list is not random: actives were taken first. Their share in the collection is about 3%.
TrxR1 inh: inhibitors of rat thioredoxin reductase 1; 390,000 compounds, 1% hits; Potency, µM (top dose mostly 114 µM), inactives show top-dose activity change, negative = inhibition, hits mostly inhibitors; O89049; recombinant rTrxR1, NADPH fluorescence consumption, selenite substrate; AID 588453; also: % is scaled to controls: 0 for no effect and ±100 for the full control effect; nearly all actives have a fitted effect of over 65% in size
Target sequence (O89049 whole entry, looked up): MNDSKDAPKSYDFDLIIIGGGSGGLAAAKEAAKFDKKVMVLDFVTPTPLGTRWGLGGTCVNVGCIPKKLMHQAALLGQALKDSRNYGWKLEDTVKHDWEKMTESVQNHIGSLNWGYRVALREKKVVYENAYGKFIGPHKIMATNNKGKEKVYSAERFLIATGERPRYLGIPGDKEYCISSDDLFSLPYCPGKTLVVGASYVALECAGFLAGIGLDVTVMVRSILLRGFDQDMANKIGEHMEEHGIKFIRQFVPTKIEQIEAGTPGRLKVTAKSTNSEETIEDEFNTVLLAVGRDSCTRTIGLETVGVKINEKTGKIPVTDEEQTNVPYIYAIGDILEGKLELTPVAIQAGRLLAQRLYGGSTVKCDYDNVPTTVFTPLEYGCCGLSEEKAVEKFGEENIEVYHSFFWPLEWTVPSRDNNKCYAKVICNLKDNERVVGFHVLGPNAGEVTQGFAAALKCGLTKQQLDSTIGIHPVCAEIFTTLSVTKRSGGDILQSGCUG
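Rat TrxR1 (90 nM in the dispensed reagent) was pre-reduced with 400 uM NADPH for 5 min at room temperature, then incubated with compound for 15 min. After 400 uM selenite was added, NADPH fluorescence (Ex 340/Em 450 nm) was followed for 8 min.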
A549 tox-1: kills or reduces viability of A549 cells in Nrf2 counter-screen; A549 ARE-Fluc cells, CellTiter-Fluor viability, 18-24 h; Potency, µM (titrated, usually from 46 µM), for inactives: at the top dose activity change, negative = cytotoxicity, hits mostly inhibitors; 390,000 compounds, 0.16% hits; AID 504648; also: % is scaled to controls: 0 for no effect and ±100 for the full control effect
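A549 ARE_Fluc cells in 5% FBS OPTI-MEM were exposed to compounds in concentration-response for 18-24 h at 37 deg C. Viability was read by CellTiter-Fluor fluorescence (Ex 405/Em 525) after 30 min, before the luciferase read.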
GALK inh: blocks human galactokinase activity. P51570. Purified GALK, Kinase-Glo residual ATP luminescence. Potency, µM (doses to about 57.5 µM), without a hit: top-dose activity change, negative = inhibition, hits mostly inhibitors. 270,000 compounds, 0.007% hits; also: % is scaled to controls: 0 for no effect and ±100 for the full control effect
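GALK at 5 nM final was combined with compound, 35 uM ATP and 100 uM galactose in HEPES pH8.0 with MgCl2 and DTT. The reaction ran one hour at room temperature before luminescent ATP detection.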
Nrf2 activator: activators of Nrf2 (ARE) signaling; AREc32 ARE-luciferase reporter (MCF7-derived line), luminescence, 24 h; Potency, µM (top dose mostly 46.1 µM), for the others: at the top dose activation, actives largely listed as activators; 410,000 compounds, 0.31% hits; AID 624171; also: % of control where 0% means no effect; nearly all actives have a fitted effect of over 65% in size
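Cells of the AREc32 ARE-luciferase line are plated in OPTI-MEM containing 5% FBS and left overnight at 37 deg C. Compounds are pinned in, incubation continues 24 hr, and firefly luciferase signal is then measured.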
Nrf2 inh: Nrf2 pathway inhibition | 360,000 compounds, 2.1% hits | AID 504444 | Potency, µM (series often up to 46 µM), without a hit: top-dose activity change, negative = inhibition, hits mostly inhibitors | A549 ARE-Fluc reporter, luciferase luminescence, 18-24 h; also: % is scaled to controls: 0 for no effect and ±100 for the full control effect; nearly all actives have a fitted effect of over 60% in size
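A549 ARE_Fluc cells (5000/well, 5% FBS OPTI-MEM) pre-incubated 2 h, then treated with compounds 18-24 h at 37C/5% CO2 in concentration-response. CellTiter-Fluor viability read first; BugLite luciferase luminescence after 15 min at room temperature gives Nrf2 activity.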
TrxR1 substrate: is turned over as a substrate by rat TrxR1 | AID 588456 | Potency, µM (top dose mostly 114 µM), for inactives: at the top dose activity change, negative = substrate turnover | purified TrxR1 substrate turnover, NADPH consumption readout | 390,000 compounds, 0.01% hits | O89049; also: % is scaled to controls: 0 for no effect and ±100 for the full control effect; nearly all actives have a fitted effect of over 50% in size
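Rat TrxR1, dispensed at 90 nM, was prereduced with 400 uM NADPH (final) for 5 min at ~22 deg C, then incubated with compound 15 min before 400 uM selenite. A first-read NADPH fluorescence drop versus no-compound background flagged substrates.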
FLuc enzyme inh: firefly luciferase inhibition, Nrf2 hit validation | 1,400 compounds, 4% hits | shares compounds with Nrf2 inh | purified firefly luciferase, luminescence inhibition | Potency, µM (series often up to 57.5 µM), for the others: at the highest dose activity change, negative = inhibition, hits mostly inhibitors | AID 720522; also: % is scaled to controls: 0 for no effect and ±100 for the full control effect; nearly all actives have a fitted effect of over 65% in size
A549 tox-2: counter-screen for Nrf2 inhibitors: cytotoxicity in A549 ARE cells. Potency, µM (series often up to 46.1 µM), without a hit: at the highest dose activity change, negative = cytotoxicity, most hits filed as inhibitors. A549 ARE-Fluc cells, cytotoxicity counterscreen. 1,400 compounds, 2% hits. shares compounds with Nrf2 inh;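 also: cells exposed to compounds for 18 to 24 hours; % is scaled to controls: 0 for no effect and ±100 for the full control effect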
Nrf2 ARE inh: confirmation of Nrf2 inhibitors in A549 ARE reporter cells; AID 720524; A549 ARE-firefly luciferase reporter, luminescence; shares compounds with Nrf2 inh; Potency, µM (top dose mostly 46.1 µM), for inactives: at the top dose activity change, negative = inhibition, hits mostly inhibitors; 1,400 compounds, 74% hits; also: % is scaled to controls: 0 for no effect and ±100 for the full control effect; nearly all actives have a fitted effect of over 65% in size
* = called active by the depositor; [ ] = another dose, or the depositor's remark. Calls follow the shape of the dose curve; as a rule, active = well fitted curve in the direction sought with a large enough effect; inconclusive = small, poorly fitted or top-dose-only effect, or another doubt; inactive = no such curve, though single readings can be large; an effect the other way counts as inactive or inconclusive. Potency is read from the fitted curve at half-maximal effect.

What do the screens show for `CCN1/C(=C/c2ccc3cc(C)cc(C)c3[n+]2CC)Sc2cc(C)ccc21`?
TrxR1 inh: 6%; A549 tox-1: 16µM*; GALK inh: 0%; Nrf2 activator: 0%; Nrf2 inh: inconclusive; TrxR1 substrate: 5%; FLuc enzyme inh: -11%; A549 tox-2: inconclusive; Nrf2 ARE inh: 1.6µM*

How did CCOc1ccc(S(=O)(=O)N2CCC(n3c(C)nc4cccnc43)CC2)cc1 do in these assays?
TrxR1 inh: -1%[57.1 µM]; A549 tox-1: 3%; Nrf2 activator: 0%; Nrf2 inh: inconclusive; TrxR1 substrate: -3%[57.1 µM]

Results for CCN1/C(=C/c2ccc3cccc(C)c3[n+]2CC)Sc2ccccc21 ?
TrxR1 inh: 19%; A549 tox-1: inconclusive; GALK inh: -4%; Nrf2 activator: -1%; Nrf2 inh: 2.6µM*; TrxR1 substrate: 0%; FLuc enzyme inh: 0%; A549 tox-2: inconclusive; Nrf2 ARE inh: 2.1µM*

Results for CN(Cc1ccc(Cl)cc1)C(=O)c1ccc(S(=O)(=O)NCc2ccco2)cc1 ?
TrxR1 inh: -7%; A549 tox-1: -12%; Nrf2 activator: 0%; Nrf2 inh: 9.2µM*; TrxR1 substrate: 1%; FLuc enzyme inh: 0%; A549 tox-2: 0%; Nrf2 ARE inh: 7%

What do the screens show for `O=C(C1=C[C@@H](c2csc3ccccc23)C[C@@H](OCc2ccc(CO)cc2)O1)N1CCN(Cc2ccc3c(c2)OCO3)CC1`?
TrxR1 inh: inconclusive; A549 tox-1: -13%; GALK inh: 4%; Nrf2 activator: 8%; Nrf2 inh: inconclusive; TrxR1 substrate: -12%

Results for COc1cc(OC)c(/C=C/c2c3ccccc3cc[n+]2C)c(OC)c1 ?
TrxR1 inh: 2%; TrxR1 substrate: -8%; FLuc enzyme inh: 1%; A549 tox-2: inconclusive; Nrf2 ARE inh: 2.1µM*

Results for Cc1ccc(-c2nc3c(c(SCC(=O)N(C)c4ccccc4)n2)Cc2c(CO)cnc(C)c2O3)cc1 ?
TrxR1 inh: inconclusive; A549 tox-1: 0%; Nrf2 activator: 0%; Nrf2 inh: 26%; TrxR1 substrate: -6%

What do the screens show for `CSc1ccc(CCNc2ncnc3onc(-c4ccc(Cl)cc4)c23)cc1`?
TrxR1 inh: 5%; A549 tox-1: 3%; Nrf2 activator: 0%; Nrf2 inh: 9.2µM*; TrxR1 substrate: -7%; FLuc enzyme inh: 2%; A549 tox-2: -3%; Nrf2 ARE inh: inconclusive

Results for CC(C)C(=O)N1CCN(c2nc(-c3ccc(Cl)cc3)cs2)CC1 ?
TrxR1 inh: 23%; A549 tox-1: -3%; GALK inh: -1%; Nrf2 activator: 4%; Nrf2 inh: inconclusive; TrxR1 substrate: 0%

What do the screens show for `CCCC(=O)Nc1nc(-c2ccc3c(c2)CCN3S(C)(=O)=O)cs1`?
TrxR1 inh: 25%; A549 tox-1: -13%; GALK inh: -1%; Nrf2 activator: 6%; Nrf2 inh: 8.2µM*; TrxR1 substrate: -3%; FLuc enzyme inh: inconclusive; A549 tox-2: -15%; Nrf2 ARE inh: inconclusive

Results for Clc1cccc(Cl)c1C[n+]1cccc2ccccc21 ?
TrxR1 inh: 12%[57.1 µM]; A549 tox-1: -13%; Nrf2 activator: -1%; Nrf2 inh: 4.1µM*; TrxR1 substrate: 9%[2.29 µM]; FLuc enzyme inh: 1%; A549 tox-2: 4%; Nrf2 ARE inh: inconclusive

How did CCC(C)Sc1ccc([C@H]2N[C@@](CC(C)C)(C(=O)OC)[C@H]3C(=O)N(CC)C(=O)[C@@H]23)cc1 (some centres not stated) do in these assays?
TrxR1 inh: 5%; A549 tox-1: -2%; Nrf2 activator: -1%; Nrf2 inh: -14%; TrxR1 substrate: -13%

Results for COc1ccc(NS(=O)(=O)c2cccc(NC(=O)c3ccc(Cl)nc3)c2)cc1 ?
TrxR1 inh: 7%[57.1 µM]; A549 tox-1: inconclusive; GALK inh: 0%; Nrf2 activator: 0%; Nrf2 inh: 0.58µM*; TrxR1 substrate: 6%[57.1 µM]; FLuc enzyme inh: 0%; A549 tox-2: -5%; Nrf2 ARE inh: 1.6µM*

How did Cc1nn(C)c(C)c1CN(Cc1nc(CCC(C)C)no1)C(C)C do in these assays?
TrxR1 inh: -51%[57.1 µM]; A549 tox-1: -9%; GALK inh: -2%; Nrf2 activator: 0%; Nrf2 inh: 1.3µM*; TrxR1 substrate: -9%; FLuc enzyme inh: -2%; A549 tox-2: -2%; Nrf2 ARE inh: inconclusive

How did Cn1c(N)c(C(=O)CSc2nn(-c3ccccc3)c(=S)s2)c(=O)n(C)c1=O do in these assays?
TrxR1 inh: 9%; A549 tox-1: -16%; Nrf2 activator: 0%; Nrf2 inh: 7.3µM*; TrxR1 substrate: 0%; FLuc enzyme inh: -10%; A549 tox-2: -12%; Nrf2 ARE inh: 9.2µM*

Results for Cc1ccc(-n2c(-c3ccc(Br)cc3)c[n+]3c2CCc2ccc4cccnc4c2-3)cc1 ?
TrxR1 inh: -15%; A549 tox-1: -22%; GALK inh: -6%; Nrf2 activator: 6%; Nrf2 inh: 2.9µM*; TrxR1 substrate: 5%; FLuc enzyme inh: -10%; A549 tox-2: inconclusive; Nrf2 ARE inh: 5.8µM*

What do the screens show for `CN(C(=O)COC(=O)c1ccc(C(C)(C)C)cc1)C1CCS(=O)(=O)C1` (configuration not stated)?
TrxR1 inh: -5%; A549 tox-1: -6%; Nrf2 activator: 0%; Nrf2 inh: -7%; TrxR1 substrate: -2%

How did Cc1cc(F)ccc1S(=O)(=O)Nc1ccccc1C(=O)Nc1ccccc1-c1nc2ccccc2[nH]1 do in these assays?
TrxR1 inh: 34%; A549 tox-1: 23µM*; GALK inh: 1%; Nrf2 activator: -2%; Nrf2 inh: 4.1µM*; TrxR1 substrate: 64%; FLuc enzyme inh: 2%; A549 tox-2: inconclusive; Nrf2 ARE inh: 16µM*

How did Cc1cc([N+](=O)[O-])ccc1N do in these assays?
TrxR1 inh: -1%; A549 tox-1: -4%; Nrf2 activator: 2%; Nrf2 inh: 5%; TrxR1 substrate: -8%
